Compounds with a hit are over-represented: about 4.1% of the library has one in this group of screens.
Gli-Sufu block: Gli-Sufu pathway antagonism; Sufu-KO-LIGHT fibroblasts, Gli luciferase reporter luminescence; inhibition, % at 5 µM; 340,000 tested, 0.74% active;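 active = inhibition above about 55%, limit read from the data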
Jurkat NFkB inh: lowers PMA/ionomycin-induced NF-kB signal in Jurkat cells | PMA/ionomycin-induced NF-kB luciferase reporter, luminescence | inhibition, % at 4 µM | 330,000 tested, 0.53% active; in the data active = inhibition above about 50%
KLF5 inh: inhibitors of KLF5 expression; DLD-1 KLF5 promoter-luciferase reporter, luminescence; inhibition, % at 5 µM; 290,000 tested, 0.23% active; AID 1700;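 active = inhibition above a per-plate limit of that plate's mean compound inhibition plus 3 SD, cut at about 60% in these data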;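 also: higher means less KLF5 promoter-driven luciferase light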
Mdm2-MdmX inh: disrupts the human Mdm2-MdmX interaction | inhibition, % at 8 µM | SaOS-2 split-luciferase Mdm2/MdmX complementation, luminescence | AID 485346 | 330,000 tested, 3% active;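 active = inhibition of at least 50% at 8 µM in the primary screen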
Target sequence (O15151 whole entry, looked up): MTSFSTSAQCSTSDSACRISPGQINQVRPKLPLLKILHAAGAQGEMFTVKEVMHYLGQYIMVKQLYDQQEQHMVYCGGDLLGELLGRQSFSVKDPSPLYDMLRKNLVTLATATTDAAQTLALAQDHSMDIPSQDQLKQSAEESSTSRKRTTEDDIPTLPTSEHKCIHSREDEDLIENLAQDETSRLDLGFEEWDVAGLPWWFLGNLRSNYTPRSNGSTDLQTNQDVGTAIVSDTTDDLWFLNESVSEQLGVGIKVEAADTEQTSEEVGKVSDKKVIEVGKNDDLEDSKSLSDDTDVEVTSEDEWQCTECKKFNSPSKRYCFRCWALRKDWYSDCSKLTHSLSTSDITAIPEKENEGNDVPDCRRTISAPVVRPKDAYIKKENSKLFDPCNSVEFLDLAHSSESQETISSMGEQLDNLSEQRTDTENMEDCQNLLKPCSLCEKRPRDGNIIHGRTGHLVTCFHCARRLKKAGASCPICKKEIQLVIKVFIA
Target sequence (Q00987 whole entry, looked up): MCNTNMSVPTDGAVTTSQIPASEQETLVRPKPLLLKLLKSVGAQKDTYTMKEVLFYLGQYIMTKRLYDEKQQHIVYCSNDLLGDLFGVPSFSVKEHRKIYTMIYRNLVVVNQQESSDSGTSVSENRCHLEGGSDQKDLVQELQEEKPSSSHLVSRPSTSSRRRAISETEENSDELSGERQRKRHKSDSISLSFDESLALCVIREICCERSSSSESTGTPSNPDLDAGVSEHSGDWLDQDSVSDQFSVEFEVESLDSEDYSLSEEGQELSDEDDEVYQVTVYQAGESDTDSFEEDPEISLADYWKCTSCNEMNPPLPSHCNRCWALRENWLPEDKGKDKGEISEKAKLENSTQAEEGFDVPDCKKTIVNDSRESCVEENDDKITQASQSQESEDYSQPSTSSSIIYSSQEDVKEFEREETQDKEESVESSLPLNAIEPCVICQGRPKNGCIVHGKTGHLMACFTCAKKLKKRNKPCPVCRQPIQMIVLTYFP
aSyn 5UTR inh: 5' untranslated region of α-synuclein, MLPCN primary screen; alpha-synuclein 5'UTR reporter, inhibitor activity; inhibition, % (tested at 7.5 µM); 300,000 tested, 0.82% active; AID 1813; in the data active = inhibition above about 60%;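 also: H4 neuroglioblastoma cells stably carrying SNCA 5'UTR luciferase fusion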
697 NFkB inh: lowers PMA/ionomycin-induced NF-kB signal in 697 B cells; 697 B-cell NF-kB luciferase reporter, 16 h; inhibition, % at 4 µM; 330,000 tested, 0.33% active; AID 435022; in the data active = inhibition above about 35%
Mdm2-MdmX conf: human Mdm2/MdmX binding inhibition, confirmed | inhibition, % at 8 µM | shares compounds with Mdm2-MdmX inh | AID 489028 | 10,000 tested, 55% active | luminescent assay; in the data active = inhibition above about 40%
FLuc counter: inhibits full-length luciferase, flagging false Mdm2/MdmX hits; shares compounds with Mdm2-MdmX inh; SaOS-2 full-length luciferase counterscreen, luminescence; inhibition, % at 8 µM; 6,200 tested, 77% active; AID 504607;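 active = mean inhibition at 8 µM reaching about 37%, which flags the compound as non-specific, limit read from the data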;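 also: p53-null SaOS-2 cells with luciferase driven by a doxycycline-inducible promoter; compound on cells about two nights before reading with doxycycline added after day one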
Numbers stand for hits.

Results for CCOC(=O)CSc1nc(=O)n2cc(C)ccc2n1 ?
Gli-Sufu block: inactive; Jurkat NFkB inh: inactive; KLF5 inh: inactive; Mdm2-MdmX inh: inactive; aSyn 5UTR inh: inactive; 697 NFkB inh: inactive

Results for CC(NC(=O)c1cc(F)c(F)cc1Cl)C1CC2CCC1C2 (stereo not given) ?
Gli-Sufu block: inactive; Jurkat NFkB inh: inactive; KLF5 inh: inactive; Mdm2-MdmX inh: inactive; aSyn 5UTR inh: inactive; 697 NFkB inh: inactive

Results for O=C(Nc1cccc(NC(=O)c2ccccc2Cl)c1)c1ccc([N+](=O)[O-])o1 ?
Gli-Sufu block: inactive; Jurkat NFkB inh: inactive; KLF5 inh: inactive; Mdm2-MdmX inh: 61; aSyn 5UTR inh: 86; 697 NFkB inh: inactive; Mdm2-MdmX conf: 58; FLuc counter: 42

How did CCCCCn1c(N2CCC(Cc3ccccc3)CC2)nc2c1c(=O)[nH]c(=O)n2C do in these assays?
Gli-Sufu block: inactive; Jurkat NFkB inh: inactive; KLF5 inh: inactive; Mdm2-MdmX inh: 58; aSyn 5UTR inh: inactive; 697 NFkB inh: inactive; Mdm2-MdmX conf: inactive

How did CCOC(=O)CN1CCC(c2cc(-c3ccc(Cl)cc3)n[nH]2)CC1 do in these assays?
Gli-Sufu block: inactive; Jurkat NFkB inh: inactive; KLF5 inh: inactive; Mdm2-MdmX inh: inactive; aSyn 5UTR inh: inactive; 697 NFkB inh: inactive

What do the screens show for `CC[C@]1(C(=O)OC)[C@H]2C(=O)N(Cc3ccccc3)C(=O)[C@H]2[C@H]2CN=C(SC)N21`?
Gli-Sufu block: inactive; Mdm2-MdmX inh: inactive; 697 NFkB inh: inactive

Results for S=C(Nc1cccc(Cl)c1)N(CCCN1CCCC1)Cc1cccn1Cc1ccc(Cl)cc1 ?
Gli-Sufu block: inactive; Jurkat NFkB inh: inactive; KLF5 inh: inactive; Mdm2-MdmX inh: 61.9; aSyn 5UTR inh: inactive; 697 NFkB inh: inactive; Mdm2-MdmX conf: inactive

How did O=C1CN(S(=O)(=O)c2cccc(Br)c2)CCN1 do in these assays?
Gli-Sufu block: inactive; Jurkat NFkB inh: inactive; Mdm2-MdmX inh: inactive; 697 NFkB inh: inactive

Results for CCn1c2ccccc2c2cc(NC(=O)CSc3nnc(-c4ccc(OC)c(OC)c4)n3N)ccc21 ?
Gli-Sufu block: inactive; Jurkat NFkB inh: inactive; KLF5 inh: inactive; Mdm2-MdmX inh: inactive; aSyn 5UTR inh: inactive; 697 NFkB inh: inactive

What do the screens show for `COc1ccc(CCNC(=O)Cn2ccc3c(OC)cccc3c2=O)cc1OC`?
Gli-Sufu block: inactive; Jurkat NFkB inh: inactive; KLF5 inh: inactive; Mdm2-MdmX inh: inactive; aSyn 5UTR inh: inactive; 697 NFkB inh: inactive

What do the screens show for `Cc1cc2[nH]c3c(c[n+](C)c4ccccc34)c2cc1C`?
Gli-Sufu block: inactive; Jurkat NFkB inh: inactive; KLF5 inh: inactive; Mdm2-MdmX inh: 101; aSyn 5UTR inh: 101; 697 NFkB inh: inactive; Mdm2-MdmX conf: 100; FLuc counter: 51

What do the screens show for `CCCCCOc1ccc(/C(C)=N/NC2=NCCN2)cc1`?
Gli-Sufu block: inactive; Jurkat NFkB inh: inactive; KLF5 inh: inactive; Mdm2-MdmX inh: inactive; aSyn 5UTR inh: inactive; 697 NFkB inh: inactive

Results for Cc1c(Cl)cccc1NC(=S)N1CCC(N(C)CC2CCCO2)CC1 (stereo not given) ?
Gli-Sufu block: inactive; Jurkat NFkB inh: inactive; KLF5 inh: inactive; Mdm2-MdmX inh: inactive; aSyn 5UTR inh: inactive; 697 NFkB inh: inactive

Results for COc1ccc(/C=N/NC(=O)c2cc3c(OC)ccc(OC)c3[nH]2)cc1O ?
Gli-Sufu block: inactive; Jurkat NFkB inh: inactive; KLF5 inh: inactive; Mdm2-MdmX inh: 61; aSyn 5UTR inh: 68; 697 NFkB inh: inactive; Mdm2-MdmX conf: 47; FLuc counter: 90

Results for Cc1ccc2[nH]c(C)c(/C=C/c3cc[n+](C)cc3)c2c1 ?
Gli-Sufu block: inactive; Jurkat NFkB inh: inactive; KLF5 inh: inactive; Mdm2-MdmX inh: 74; aSyn 5UTR inh: inactive; 697 NFkB inh: inactive; Mdm2-MdmX conf: 67; FLuc counter: 54

How did O=C(CCS(=O)(=O)c1ccccc1)Nc1nc(-c2cccs2)cs1 do in these assays?
Gli-Sufu block: inactive; Jurkat NFkB inh: inactive; KLF5 inh: inactive; Mdm2-MdmX inh: 97; aSyn 5UTR inh: inactive; 697 NFkB inh: inactive; Mdm2-MdmX conf: 47; FLuc counter: 51

How did O=C(CCN1C(=O)/C(=C\c2ccccc2Cl)SC1=S)N1CCN(c2ccccc2)CC1 do in these assays?
Gli-Sufu block: inactive; Jurkat NFkB inh: inactive; KLF5 inh: inactive; Mdm2-MdmX inh: 98; aSyn 5UTR inh: inactive; 697 NFkB inh: inactive; Mdm2-MdmX conf: 80; FLuc counter: 42

What do the screens show for `COC(=O)c1ccc(C)c(NS(=O)(=O)c2ccc(OC)cc2)c1`?
Gli-Sufu block: inactive; Jurkat NFkB inh: inactive; KLF5 inh: inactive; Mdm2-MdmX inh: 70; aSyn 5UTR inh: 82; 697 NFkB inh: inactive; Mdm2-MdmX conf: 60; FLuc counter: 100

What do the screens show for `COc1ccccc1/C=C/C(=O)Nc1ccc(S(=O)(=O)Nc2cc(C)on2)cc1`?
Gli-Sufu block: inactive; Jurkat NFkB inh: inactive; KLF5 inh: inactive; Mdm2-MdmX inh: inactive; aSyn 5UTR inh: inactive; 697 NFkB inh: inactive

How did CCCCN1CCN=C1N(C)C do in these assays?
Gli-Sufu block: inactive; Jurkat NFkB inh: inactive; Mdm2-MdmX inh: inactive; 697 NFkB inh: inactive

Results for C/C=C1\COC(C(=O)NCCN2CCCC2)(C(F)(F)F)C=C1C=C1CCCCC1 (stereo not given) ?
Gli-Sufu block: inactive; Jurkat NFkB inh: inactive; Mdm2-MdmX inh: 53; aSyn 5UTR inh: inactive; 697 NFkB inh: inactive; Mdm2-MdmX conf: inactive

How did C=CCNc1oc(-c2ccc(Cl)cc2)nc1C#N do in these assays?
Gli-Sufu block: inactive; Jurkat NFkB inh: inactive; Mdm2-MdmX inh: 50; 697 NFkB inh: inactive; Mdm2-MdmX conf: inactive

What do the screens show for `N/C(=N\OC(=O)c1cccc2ccccc12)c1cccc([N+](=O)[O-])c1`?
Gli-Sufu block: inactive; Jurkat NFkB inh: inactive; KLF5 inh: inactive; Mdm2-MdmX inh: 75.8; aSyn 5UTR inh: inactive; 697 NFkB inh: inactive; Mdm2-MdmX conf: 58.4; FLuc counter: 127.9

How did COc1ccc(NC(=O)COC(=O)CNS(=O)(=O)c2ccc(F)c(F)c2F)cc1OC do in these assays?
Gli-Sufu block: inactive; Jurkat NFkB inh: inactive; KLF5 inh: inactive; Mdm2-MdmX inh: inactive; aSyn 5UTR inh: inactive; 697 NFkB inh: inactive

Results for CCSc1nc(N)c(C#N)c(-c2ccccc2Cl)c1C#N ?
Gli-Sufu block: inactive; Jurkat NFkB inh: inactive; KLF5 inh: inactive; Mdm2-MdmX inh: 50.0; aSyn 5UTR inh: inactive; 697 NFkB inh: inactive; Mdm2-MdmX conf: inactive; FLuc counter: 65.9

What do the screens show for `C=CCOc1ccc(-c2nc3c(c(=O)[nH]c(=O)n3CCCC)n2C)cc1Br`?
Gli-Sufu block: inactive; Jurkat NFkB inh: inactive; KLF5 inh: inactive; Mdm2-MdmX inh: 70.4; aSyn 5UTR inh: inactive; 697 NFkB inh: inactive; Mdm2-MdmX conf: inactive

Results for O=C(O)/C=C/c1ccc(OCc2cccc(F)c2)cc1 ?
Gli-Sufu block: inactive; Jurkat NFkB inh: inactive; KLF5 inh: inactive; Mdm2-MdmX inh: inactive; aSyn 5UTR inh: inactive; 697 NFkB inh: inactive

Results for CCOc1ccc2ccccc2c1/C=N/NC(=O)CNC(=O)Cc1ccccc1 ?
Gli-Sufu block: inactive; Jurkat NFkB inh: inactive; KLF5 inh: inactive; Mdm2-MdmX inh: inactive; aSyn 5UTR inh: inactive; 697 NFkB inh: inactive

High-throughput results as filed in PubChem BioAssay.
